Calls of active or inactive are those of the source. Rule for the calls: active = hit-call score of the fitted dose curve at least 0.9, where 1 is the maximum; inactive = score below 0.9.
Assays:
[1] = ATG_GLI_CIS: Attagene CIS-FACTORIAL HepG2 Assay for human Zinc Finger Protein GLI1 (AID 2282945); settings: HepG2, Attagene cis-factorial reporter mRNA, GLI element; actives raise or lower the signal
Method in brief: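 HepG2 cells transiently transfected with cis-promoter multiplexed reporter units report endogenous transcription factor activity. After 24 h chemical exposure, reporter mRNA was quantified by RT-PCR, 6-FAM labelling, HpaI digestion and capillary electrophoresis, with bidirectional fitting against DMSO.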

[2] = biological target: Bile acid receptor (Homo sapiens) (UniProt Q96RI1); assay: ATG_IR1_CIS: Attagene CIS-FACTORIAL HepG2 Assay for human Nuclear Receptor Subfamily 1 Group H Member 4 (NR1H4), IR1 submotif (AID 2282946); settings: IR1 reporter transcription, actives raise or lower the signal
Method in brief: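 Transient MRTU transfection, HepG2; 24 h dosing; RNA → RT-PCR → 6-FAM primer extension → HpaI digest → capillary electrophoresis fluorescence. Gain/loss of signal fitted relative to DMSO.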

[3] = ATG_GRE_CIS: Attagene CIS-FACTORIAL HepG2 Assay for human Glucocorticoid Response Elements (GRE) (AID 2282947); settings: HepG2 GRE cis-reporter, Attagene multiplex mRNA; actives raise or lower the signal
Method in brief: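 Following 24 h chemical exposure of transiently transfected HepG2 cells, total RNA was reverse-transcribed and reporter cDNA amplified, fluorescently labelled and sized by capillary electrophoresis. Signal gain or loss was fitted relative to DMSO vehicle.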

[4] = ATG_M_32_CIS: Attagene CIS-FACTORIAL HepG2 Assay for M32 Transcription Factor (Internal Marker) (AID 2282949); settings: HepG2 Attagene cis-factorial M32 reporter, mRNA; actives raise or lower the signal;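 note: background control marker of the multiplexed CIS panel rather than a real target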
Method in brief: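 Fluorescent capillary electrophoresis peaks of HpaI-digested, FAM-labelled RT-PCR reporter products give the signal. Source: transiently transfected human liver HepG2 cells, 24 h after chemical dosing; bidirectional fitting against DMSO.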

[5] = ATG_M_06_CIS: Attagene CIS-FACTORIAL HepG2 Assay for M06 Transcription Factor (Internal Marker) (AID 2282950); settings: HepG2 Attagene CIS-FACTORIAL M06 internal marker reporter; actives raise or lower the signal
Method in brief: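 Read-out is fluorescence of labelled reporter cDNA fragments resolved by capillary electrophoresis after RT-PCR. Cells: HepG2 carrying transfected cis-promoter reporter units, treated 24 h. Gain or loss of signal fitted relative to DMSO.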

[6] = biological target: Hypoxia-inducible factor 1-alpha (Homo sapiens) (UniProt Q16665); assay: ATG_HIF1a_CIS: Attagene CIS-FACTORIAL HepG2 Assay for human Hypoxia Inducible Factor 1 (HIF1A) (AID 2282951); settings: HepG2 Attagene cis-factorial HIF1a reporter transcription; actives raise or lower the signal
Method in brief: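 Dosed 24 h, transfected HepG2 cells yielded total RNA whose reporter transcripts were RT-PCR-amplified and sized by capillary electrophoresis using fluorescent labelling; DMSO defined baseline, with gain and loss of signal both fitted.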

[7] = biological target: Hepatocyte nuclear factor 6 (Homo sapiens) (UniProt Q9UBC0); assay: ATG_HNF6_CIS: Attagene CIS-FACTORIAL HepG2 Assay for human Hepatocyte Nuclear Factor 6 (HNF6) (AID 2282952); settings: HepG2 Attagene cis-factorial HNF6 reporter transcription; actives raise or lower the signal
Method in brief: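 HepG2 cells transiently transfected with cis-element-driven multiplexed reporter units measuring endogenous transcription factor activity. After 24 h exposure, reporter mRNA quantified by RT-PCR, FAM-labelled fragments and capillary electrophoresis; bidirectional fitting versus DMSO.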

[8] = biological target: Heat shock factor protein 1 (Homo sapiens) (UniProt Q00613); assay: ATG_HSE_CIS: Attagene CIS-FACTORIAL HepG2 Assay for human Heat Shock Transcription Factor 1 (HSE) (AID 2282953); settings: HepG2 HSE cis-reporter, Attagene RNA transcription; actives raise or lower the signal
Method in brief: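 HepG2, transient MRTU transfection, cis-promoter reporters (endogenous TF activity). 24 h compound. RNA → oligo(dT) RT → PCR → 6-FAM primer extension → HpaI cut → CE. Bidirectional fit vs DMSO.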

[9] = ATG_MRE_CIS: Attagene CIS-FACTORIAL HepG2 Assay for human Metal Responsive Element (MRE) (AID 2282954); settings: HepG2 MRE cis-reporter transcription, Attagene multiplex; actives raise or lower the signal
Method in brief: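 Step one: transfect HepG2 with cis-regulated reporter units. Step two: dose 24 h. Step three: isolate RNA, RT-PCR, 6-FAM label, HpaI digest, capillary electrophoresis. Fit bidirectionally to DMSO.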

[10] = biological target: Paired box protein Pax-6 (Homo sapiens) (UniProt P26367); assay: ATG_Pax6_CIS: Attagene CIS-FACTORIAL HepG2 Assay for human Paired Box 6 (PAX6) (AID 2282956); settings: HepG2 CIS-FACTORIAL PAX6 reporter transcription, RNA readout; actives raise or lower the signal
Method in brief: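 Transient MRTU transfection of HepG2 → compound exposure 24 h → TriZol RNA, oligo(dT) RT → PCR, 6-FAM primer extension, HpaI cut → capillary electrophoresis; activity fitted both directions against DMSO.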

[11] = ATG_PXRE_CIS: Attagene CIS-FACTORIAL HepG2 Assay for human Pregnane X Receptor Element (PXRE) (AID 2282957); settings: HepG2 Attagene CIS-FACTORIAL PXRE reporter, mRNA; actives raise or lower the signal
Method in brief: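 HepG2 cells transiently transfected with cis-element-driven multiplexed reporter units; after 24 h chemical exposure, reporter mRNA measured by RT-PCR, 6-FAM labelling, HpaI digestion and capillary electrophoresis. Bidirectional fitting relative to DMSO.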

[12] = ATG_PPRE_CIS: Attagene CIS-FACTORIAL HepG2 Assay for human Peroxisome Proliferator-activated Response Element (PPRE) (AID 2282958); settings: HepG2 PPRE cis-element reporter, Attagene transcription factor profiling; actives raise or lower the signal
Method in brief: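 Measured endpoint: PPRE-controlled reporter mRNA, detected by RT-PCR and capillary electrophoresis fluorescence, from transiently transfected HepG2 cells 24 h after dosing. Curves fitted in both directions using DMSO baseline.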

[13] = ATG_RORE_CIS: Attagene CIS-FACTORIAL HepG2 Assay for human RAR-related Orphan Receptor Element (RORE) (AID 2282959); settings: HepG2 Attagene cis-factorial RORE reporter, mRNA; actives raise or lower the signal
Method in brief: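 Transiently transfected HepG2 reporter cells were treated 24 h. Reporter transcripts were detected by RT-PCR and capillary electrophoresis, with bidirectional fitting against DMSO.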

[14] = ATG_Sox_CIS: Attagene CIS-FACTORIAL HepG2 Assay for human SRY-box transcription factor (SOX) (AID 2282960); settings: HepG2 Attagene cis-factorial SOX reporter, mRNA; actives raise or lower the signal
Method in brief: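 Gain- or loss-of-signal endpoint, fitted bidirectionally with DMSO as negative control. Based on reporter mRNA from transfected HepG2 cells harvested 24 h post-treatment and quantified via RT-PCR and capillary electrophoresis.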

[15] = biological target: Transcription factor Sp1 (Homo sapiens) (UniProt P08047); assay: ATG_Sp1_CIS: Attagene CIS-FACTORIAL HepG2 Assay for human Specificity Protein 1 (Sp1) (AID 2282961); settings: HepG2 Sp1 cis-reporter transcription, actives raise or lower the signal
Method in brief: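 Endpoint reflects endogenous Sp1 transcriptional activity, not an exogenous fusion protein: HepG2 cells with transfected cis-regulated reporters, 24 h dosing, RT-PCR/capillary electrophoresis mRNA read-out, DMSO-normalised bidirectional fit.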

[16] = ATG_SREBP_CIS: Attagene CIS-FACTORIAL HepG2 Assay for human Sterol Regulatory Element Binding (SREBP) (AID 2282962); settings: HepG2 Attagene cis-factorial SREBP reporter, mRNA; actives raise or lower the signal
Method in brief: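 Transfected HepG2 (cis-regulated reporter library, endogenous TFs) → compound 24 h → total RNA → oligo(dT) RT → reporter-specific PCR → FAM primer extension, HpaI cut → CE fluorescence. Fit bidirectional vs DMSO.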

[17] = biological target: Signal transducer and activator of transcription 3 (Homo sapiens) (UniProt P40763); assay: ATG_STAT3_CIS: Attagene CIS-FACTORIAL HepG2 Assay for human Signal Transducer and Activator of Transcription 3 (STAT3) (AID 2282963); settings: HepG2, Attagene cis-factorial STAT3 reporter transcription; actives raise or lower the signal
Method in brief: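 Transcript-level reporter assay. HepG2 transient MRTU transfection, 24 h exposure, fluorescence detection after RT-PCR and CE; DMSO baseline.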

[18] = ATG_TA_CIS: Attagene CIS-FACTORIAL HepG2 Assay for human TA Basal Promoter (AID 2282964); settings: HepG2 Attagene CIS-factorial TA basal promoter reporter; actives raise or lower the signal
Method in brief: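 Read-out: fluorescent reporter-transcript fragments resolved by capillary electrophoresis after RT-PCR and HpaI digestion. Source: HepG2 cells carrying transiently transfected multi-reporter cis constructs, treated 24 h. Endpoint fitted bidirectionally relative to DMSO.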

[19] = ATG_ISRE_CIS: Attagene CIS-FACTORIAL HepG2 Assay for human Interferon Regulatory Factor 1 (IRF1) binding to an Interferon-Stimulated Response Element (ISRE) (AID 2282948); settings: HepG2 ISRE cis-reporter (Attagene), mRNA transcription readout; actives raise or lower the signal
Method in brief: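 Transfected HepG2 (multiple reporter transcription units, cis elements) dosed 24 h. RNA → oligo(dT) RT → PCR → 6-FAM primer extension → HpaI → CE. DMSO = negative control/baseline.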

[20] = ATG_PBREM_CIS: Attagene CIS-FACTORIAL HepG2 Assay for human Phenobarbital-responsive Enhancer Module (PBREM) (AID 2282955); settings: HepG2 PBREM cis-reporter, Attagene multiplexed transcription; actives raise or lower the signal
Method in brief: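 Transfected liver-derived HepG2 cells exposed 24 h; PBREM reporter transcript quantified via RT-PCR and capillary electrophoresis, with activity in either direction referenced to DMSO.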

Sequence of Heat shock factor protein 1 (Homo sapiens) (Q00613 whole entry, looked up): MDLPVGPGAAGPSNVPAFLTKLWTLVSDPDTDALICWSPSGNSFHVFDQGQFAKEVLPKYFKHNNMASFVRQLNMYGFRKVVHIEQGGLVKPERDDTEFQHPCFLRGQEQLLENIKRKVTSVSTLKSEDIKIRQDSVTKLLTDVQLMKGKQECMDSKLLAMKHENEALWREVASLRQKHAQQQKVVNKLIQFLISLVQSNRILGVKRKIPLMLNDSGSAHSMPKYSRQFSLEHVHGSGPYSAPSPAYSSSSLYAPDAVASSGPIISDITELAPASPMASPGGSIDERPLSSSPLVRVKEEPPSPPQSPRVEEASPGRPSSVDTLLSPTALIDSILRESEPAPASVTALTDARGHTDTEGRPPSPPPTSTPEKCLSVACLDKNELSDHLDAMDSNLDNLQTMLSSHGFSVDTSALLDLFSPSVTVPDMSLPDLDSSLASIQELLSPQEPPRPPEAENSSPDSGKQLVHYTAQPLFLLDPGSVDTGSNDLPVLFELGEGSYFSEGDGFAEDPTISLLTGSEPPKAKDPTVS
Sequence of Bile acid receptor (Homo sapiens) (Q96RI1 whole entry, looked up): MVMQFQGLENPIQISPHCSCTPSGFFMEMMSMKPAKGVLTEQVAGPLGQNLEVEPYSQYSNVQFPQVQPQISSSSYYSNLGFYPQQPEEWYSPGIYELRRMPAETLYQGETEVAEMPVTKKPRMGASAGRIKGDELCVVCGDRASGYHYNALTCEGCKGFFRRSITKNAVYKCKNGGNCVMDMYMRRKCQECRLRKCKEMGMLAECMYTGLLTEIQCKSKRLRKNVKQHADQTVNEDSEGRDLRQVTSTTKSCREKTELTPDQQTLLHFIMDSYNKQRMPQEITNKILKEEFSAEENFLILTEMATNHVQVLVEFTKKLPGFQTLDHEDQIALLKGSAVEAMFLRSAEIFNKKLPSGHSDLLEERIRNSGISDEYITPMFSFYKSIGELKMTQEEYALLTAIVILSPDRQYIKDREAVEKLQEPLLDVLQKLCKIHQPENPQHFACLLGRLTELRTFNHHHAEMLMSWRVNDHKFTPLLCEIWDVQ
Sequence of Paired box protein Pax-6 (Homo sapiens) (P26367 whole entry, looked up): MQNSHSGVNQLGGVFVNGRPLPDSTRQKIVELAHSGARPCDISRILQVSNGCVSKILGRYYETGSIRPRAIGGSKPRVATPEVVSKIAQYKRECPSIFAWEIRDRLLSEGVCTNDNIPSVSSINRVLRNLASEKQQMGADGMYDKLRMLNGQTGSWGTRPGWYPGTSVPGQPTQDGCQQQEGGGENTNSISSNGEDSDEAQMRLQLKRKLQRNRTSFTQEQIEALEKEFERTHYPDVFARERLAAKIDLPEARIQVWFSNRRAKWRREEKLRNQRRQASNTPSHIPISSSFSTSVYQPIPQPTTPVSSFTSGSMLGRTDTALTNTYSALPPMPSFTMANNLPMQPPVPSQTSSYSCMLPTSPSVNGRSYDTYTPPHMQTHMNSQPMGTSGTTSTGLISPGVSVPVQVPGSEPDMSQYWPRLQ
Sequence of Transcription factor Sp1 (Homo sapiens) (P08047 whole entry, looked up, the tested form may be a part): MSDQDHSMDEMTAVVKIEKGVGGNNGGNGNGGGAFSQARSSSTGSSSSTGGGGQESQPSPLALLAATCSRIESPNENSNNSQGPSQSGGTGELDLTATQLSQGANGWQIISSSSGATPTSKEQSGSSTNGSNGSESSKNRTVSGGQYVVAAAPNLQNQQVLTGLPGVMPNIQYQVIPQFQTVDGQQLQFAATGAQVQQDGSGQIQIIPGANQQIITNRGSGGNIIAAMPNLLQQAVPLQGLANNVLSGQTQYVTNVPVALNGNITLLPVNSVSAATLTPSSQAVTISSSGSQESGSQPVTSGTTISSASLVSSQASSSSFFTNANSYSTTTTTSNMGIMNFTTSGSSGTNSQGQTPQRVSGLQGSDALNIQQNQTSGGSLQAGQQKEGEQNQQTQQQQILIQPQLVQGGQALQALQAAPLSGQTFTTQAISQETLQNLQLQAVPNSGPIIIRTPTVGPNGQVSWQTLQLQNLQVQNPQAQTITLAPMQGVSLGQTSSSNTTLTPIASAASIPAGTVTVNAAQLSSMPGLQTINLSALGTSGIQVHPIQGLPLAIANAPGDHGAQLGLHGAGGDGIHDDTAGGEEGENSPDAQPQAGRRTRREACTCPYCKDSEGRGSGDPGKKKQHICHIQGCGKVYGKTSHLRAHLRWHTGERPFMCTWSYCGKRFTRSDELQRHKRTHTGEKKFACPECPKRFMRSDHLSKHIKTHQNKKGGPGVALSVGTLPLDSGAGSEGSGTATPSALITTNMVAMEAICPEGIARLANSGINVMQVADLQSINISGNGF
Sequence of Hepatocyte nuclear factor 6 (Homo sapiens) (Q9UBC0 whole entry, looked up, the tested form may be a part): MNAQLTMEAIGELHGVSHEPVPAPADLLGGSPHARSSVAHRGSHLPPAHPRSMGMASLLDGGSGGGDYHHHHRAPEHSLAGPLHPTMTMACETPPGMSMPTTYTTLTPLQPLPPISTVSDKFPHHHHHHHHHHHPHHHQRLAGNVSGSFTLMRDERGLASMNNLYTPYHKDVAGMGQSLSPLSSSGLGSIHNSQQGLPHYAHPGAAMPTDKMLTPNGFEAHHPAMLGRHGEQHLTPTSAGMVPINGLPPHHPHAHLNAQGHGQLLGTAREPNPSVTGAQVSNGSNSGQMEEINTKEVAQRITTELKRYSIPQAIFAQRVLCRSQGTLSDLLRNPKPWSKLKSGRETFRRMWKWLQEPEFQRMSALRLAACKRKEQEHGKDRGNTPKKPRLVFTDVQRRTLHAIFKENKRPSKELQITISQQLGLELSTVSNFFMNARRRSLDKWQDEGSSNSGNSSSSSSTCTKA
Sequence of Hypoxia-inducible factor 1-alpha (Homo sapiens) (Q16665 whole entry, looked up): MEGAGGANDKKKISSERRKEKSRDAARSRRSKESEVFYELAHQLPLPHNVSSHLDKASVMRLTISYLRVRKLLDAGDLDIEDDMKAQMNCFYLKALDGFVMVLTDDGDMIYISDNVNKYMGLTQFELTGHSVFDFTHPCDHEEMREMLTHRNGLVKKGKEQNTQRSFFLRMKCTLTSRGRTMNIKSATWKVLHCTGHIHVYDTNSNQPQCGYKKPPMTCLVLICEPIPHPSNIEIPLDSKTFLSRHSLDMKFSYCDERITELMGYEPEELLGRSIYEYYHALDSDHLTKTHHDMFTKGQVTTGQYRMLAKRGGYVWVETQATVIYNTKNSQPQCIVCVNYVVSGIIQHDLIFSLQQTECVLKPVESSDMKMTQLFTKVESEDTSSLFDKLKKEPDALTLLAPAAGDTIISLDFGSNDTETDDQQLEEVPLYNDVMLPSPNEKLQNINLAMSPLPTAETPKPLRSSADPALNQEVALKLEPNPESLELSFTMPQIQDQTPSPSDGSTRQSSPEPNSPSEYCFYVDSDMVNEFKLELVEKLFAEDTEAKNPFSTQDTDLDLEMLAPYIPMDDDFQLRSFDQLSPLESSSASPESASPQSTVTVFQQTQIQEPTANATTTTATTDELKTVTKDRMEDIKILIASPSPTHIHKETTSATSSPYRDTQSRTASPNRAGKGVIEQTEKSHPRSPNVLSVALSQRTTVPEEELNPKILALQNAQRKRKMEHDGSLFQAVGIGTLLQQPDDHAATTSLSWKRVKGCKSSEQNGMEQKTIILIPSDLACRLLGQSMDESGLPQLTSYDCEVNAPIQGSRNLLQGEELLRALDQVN
Sequence of Signal transducer and activator of transcription 3 (Homo sapiens) (P40763 whole entry, looked up): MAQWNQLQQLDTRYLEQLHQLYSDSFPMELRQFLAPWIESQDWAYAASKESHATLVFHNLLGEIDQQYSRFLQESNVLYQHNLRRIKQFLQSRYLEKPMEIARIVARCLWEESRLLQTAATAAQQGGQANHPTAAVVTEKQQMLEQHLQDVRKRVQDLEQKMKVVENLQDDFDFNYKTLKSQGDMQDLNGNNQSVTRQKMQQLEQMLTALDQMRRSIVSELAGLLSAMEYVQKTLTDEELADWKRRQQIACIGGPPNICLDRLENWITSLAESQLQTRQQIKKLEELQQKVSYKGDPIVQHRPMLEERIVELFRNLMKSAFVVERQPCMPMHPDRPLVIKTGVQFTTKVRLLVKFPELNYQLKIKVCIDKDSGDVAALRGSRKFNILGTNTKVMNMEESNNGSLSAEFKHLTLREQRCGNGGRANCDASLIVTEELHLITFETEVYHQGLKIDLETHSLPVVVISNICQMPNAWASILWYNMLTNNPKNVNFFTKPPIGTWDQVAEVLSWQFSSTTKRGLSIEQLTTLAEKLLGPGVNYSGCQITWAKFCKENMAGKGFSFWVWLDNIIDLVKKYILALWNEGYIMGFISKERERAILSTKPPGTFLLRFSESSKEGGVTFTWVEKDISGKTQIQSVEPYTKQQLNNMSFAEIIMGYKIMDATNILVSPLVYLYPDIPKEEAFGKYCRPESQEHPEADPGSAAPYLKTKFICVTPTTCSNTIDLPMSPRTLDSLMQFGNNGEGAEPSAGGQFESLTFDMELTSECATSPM

COC(=O)c1ccccc1C
outcome [1]: inactive
outcome [2]: inactive
outcome [3]: inactive
outcome [4]: inactive
outcome [5]: inactive
outcome [6]: inactive
outcome [7]: inactive
outcome [8]: inactive
outcome [9]: inactive
outcome [10]: inactive
AC50 [11]: 40.6 µM (active)
outcome [12]: inactive
outcome [13]: inactive
outcome [14]: inactive
outcome [15]: inactive
outcome [16]: inactive
outcome [17]: inactive
outcome [18]: inactive

O=c1c(O)c(-c2ccc(O)cc2O)oc2cc(O)cc(O)c12
outcome [1]: inactive
outcome [2]: inactive
outcome [3]: inactive
outcome [19]: inactive
outcome [4]: inactive
outcome [5]: inactive
outcome [7]: inactive
outcome [8]: inactive
outcome [9]: inactive
outcome [20]: inactive
outcome [10]: inactive
AC50 [11]: 26.5 µM (active)
outcome [14]: inactive
outcome [15]: inactive
outcome [16]: inactive
outcome [18]: inactive

c1ccc2sc(SSN3CCOCC3)nc2c1
AC50 [1]: 79.4 µM (active)
AC50 [2]: 105 µM (active)
outcome [19]: inactive
outcome [4]: inactive
outcome [5]: inactive
AC50 [6]: 32.2 µM (active)
outcome [7]: inactive
AC50 [8]: 69.6 µM (active)
AC50 [9]: 123 µM (active)
AC50 [10]: 100 µM (active)
outcome [11]: inactive
outcome [13]: inactive
AC50 [14]: 138 µM (active)
AC50 [15]: 70.4 µM (active)
AC50 [16]: 59.2 µM (active)
AC50 [17]: 139 µM (active)
outcome [18]: inactive
